Among the test systems are SK-MEL-2 melanoma; EKVX NSCLC; SN12C renal; UO-31 renal; TK-10 renal; ACHN renal; CAKI-1 renal; A498 renal; CCRF-CEM leukemia; MOLT-4 leukemia; SR leukemia; RPMI-8226 leukemia; OVCAR-5 ovarian; OVCAR-4 ovarian; SK-OV-3 ovarian; IGROV1 ovarian; OVCAR-3 ovarian; HS 578T breast; NCI/ADR-RES ovarian; OVCAR-8 ovarian.
Test in all cases: NCI-60 one-dose screen, 48 h (100 = growth as untreated, 0 = no growth, -100 = all killed)
Common to all, as to conditions: 10 µM unless noted

This is part of a sample that, as a whole, favours compounds with a hit. Of some 83,000 tested, about 20% had one in any assay.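 Results are percent growth after 48 hours of single-concentration exposure. 100 means growth as in untreated cells, lower positive values show inhibition; negative values down to -100 show cell death.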 Values without a mark were called inactive. The source made the active and inactive calls. Rule for the calls: active = growth percent below 10; inactive = the rest.

Consider `CC(Br)C(Br)c1cc2c(cc1Br)OCO2` (centres undefined), for which the growth in the assay with SK-MEL-2 melanoma was 91.4%; with EKVX NSCLC, 93.8%; in the assay on SN12C renal, 110%; in the assay on UO-31 renal, 90.7%; in the assay with TK-10 renal, 96.6%; with ACHN renal it was 93.2%. In addition, the growth in the assay on CAKI-1 renal is 84%; in the assay with A498 renal, 99.3%; with CCRF-CEM leukemia, 99.6%; in the assay with MOLT-4 leukemia, 94.7%; with SR leukemia, 98.6%; with RPMI-8226 leukemia, 105%. Further, the growth is 98.6% in the assay with OVCAR-5 ovarian; 105% in the assay on OVCAR-4 ovarian; 84% in the assay with SK-OV-3 ovarian; 97.5% in the assay with IGROV1 ovarian; 107% in the assay on OVCAR-3 ovarian; -96.5% (active) with HS 578T breast. In the assay on NCI/ADR-RES ovarian, the growth is 99.1%.

For the compound `COc1ccc2c(c1)NC(=O)CN2c1nc(NC2CC2)nc2ccccc12`, the growth in the assay on SK-MEL-2 melanoma was 25.7%; with EKVX NSCLC, 27.8%; in the assay on SN12C renal, 39.1%; in the assay on UO-31 renal it was 28.7%; in the assay with TK-10 renal it was 23.6%; in the assay with ACHN renal, 24.9%. Also, the growth in the assay with CAKI-1 renal is 32.9%; in the assay on A498 renal, -12.8% (active); with CCRF-CEM leukemia it was 31.7%; with MOLT-4 leukemia, 33.9%; in the assay with SR leukemia it was 31.5%; in the assay on OVCAR-8 ovarian, 18.3%. Moreover, the growth was 44% in the assay on OVCAR-5 ovarian; 40.3% with OVCAR-4 ovarian; 23.9% with SK-OV-3 ovarian; 24.5% in the assay on IGROV1 ovarian; -19.7% (active) in the assay with OVCAR-3 ovarian; 26.6% in the assay with HS 578T breast. For the same compound, the growth in the assay on NCI/ADR-RES ovarian was 5.39% (active).

As for `CC/C=C\C/C=C\C[C@H]1C/C=C2/C(=O)C=C[C@H]2C/C=C\CCC(=O)O1`, the growth in the assay with SK-MEL-2 melanoma was 7.15% (active); with EKVX NSCLC, 18.3%; in the assay with SN12C renal, -10.2% (active); in the assay with UO-31 renal it was -51.7% (active); with TK-10 renal it was 2.67% (active); with ACHN renal, -63.5% (active). In addition, the growth is 34.1% with CAKI-1 renal; 77.7% in the assay on A498 renal; 3.86% (active) in the assay on CCRF-CEM leukemia; -3.06% (active) in the assay on MOLT-4 leukemia; 4.9% (active) in the assay with SR leukemia; 4.52% (active) in the assay on RPMI-8226 leukemia. Moreover, the growth in the assay on OVCAR-8 ovarian was 0.0569% (active); in the assay with OVCAR-4 ovarian, 42.6%; in the assay on SK-OV-3 ovarian, 31.3%; in the assay on IGROV1 ovarian it was 3.81% (active); in the assay on OVCAR-3 ovarian, -12.1% (active); in the assay with HS 578T breast it was 40.2%. Besides, the growth in the assay with NCI/ADR-RES ovarian was 17.9%.

Regarding `COc1cccc2nc(Nc3ccc(NC(=O)c4ccc5ncccc5c4)cc3)ccc12`, the growth with SK-MEL-2 melanoma is 115%; with EKVX NSCLC it was 87.5%; in the assay on SN12C renal, 97.8%; in the assay with UO-31 renal, 82.4%; with TK-10 renal, 108%; in the assay with ACHN renal it was 92.8%. The growth is 70.2% in the assay on CAKI-1 renal; 83.4% with A498 renal; 69.4% with CCRF-CEM leukemia; 67.1% with MOLT-4 leukemia; 65.7% in the assay with SR leukemia; 33.4% in the assay on RPMI-8226 leukemia. The growth is 72.3% in the assay on OVCAR-8 ovarian; 89.7% in the assay on OVCAR-4 ovarian; 86.4% with SK-OV-3 ovarian; 105% in the assay with IGROV1 ovarian; 105% in the assay on OVCAR-3 ovarian; 66.7% in the assay with HS 578T breast. Besides, in the assay with NCI/ADR-RES ovarian, the growth was 86%.

On to `COc1ccc(/C=C/C(=O)/C=C/c2cc3ccc(Cl)cc3[nH]c2=O)cc1`, for which the growth with SK-MEL-2 melanoma was 94%; in the assay with EKVX NSCLC, 84.7%; with SN12C renal, 85.7%; in the assay with UO-31 renal, 75.7%; in the assay with TK-10 renal, 124%; in the assay on ACHN renal it was 88.6%. Moreover, the growth in the assay with CAKI-1 renal was 93.2%; in the assay on A498 renal, 92.7%; with CCRF-CEM leukemia, 56.8%; with MOLT-4 leukemia, 65.3%; in the assay with SR leukemia, -0.34% (active); in the assay on RPMI-8226 leukemia, 19.9%. In addition, the growth in the assay with OVCAR-8 ovarian was 81.4%; with OVCAR-4 ovarian, 92.9%; with SK-OV-3 ovarian, 91%; in the assay on OVCAR-3 ovarian, 75.4%; with HS 578T breast, 90.5%; in the assay on NCI/ADR-RES ovarian it was 103%.

As to `Cc1c(C(=O)NCc2ccccc2)[n+](=O)c2cc(F)ccc2n1[O-]`, the growth in the assay with SK-MEL-2 melanoma was 40.8%; with EKVX NSCLC, 114%; in the assay on SN12C renal, 103%; in the assay on UO-31 renal it was 39.4%; in the assay with TK-10 renal it was 138%; with ACHN renal, 102%. For the same compound, the growth is 79.7% in the assay with CAKI-1 renal; 101% in the assay on A498 renal; 52.5% with CCRF-CEM leukemia; 130% in the assay with MOLT-4 leukemia; 70.6% in the assay on SR leukemia; 64.1% in the assay with RPMI-8226 leukemia. The growth in the assay on OVCAR-8 ovarian was 116%; with SK-OV-3 ovarian, 109%; in the assay with IGROV1 ovarian, -26.7% (active); in the assay on OVCAR-3 ovarian, 93.2%; in the assay with HS 578T breast, 148%; with NCI/ADR-RES ovarian it was 105%.

Take `CCCCNc1nnc(-c2cc(-c3cc4ccccc4o3)nn2-c2ccccc2)o1`: the growth in the assay on SK-MEL-2 melanoma was 90.6%; in the assay with EKVX NSCLC, 99.4%; with SN12C renal, 93.6%; in the assay with UO-31 renal, 71.3%; in the assay on TK-10 renal, 104%; with ACHN renal it was 85.9%. Further, the growth in the assay on CAKI-1 renal was 97.4%; with A498 renal it was 86.5%; with CCRF-CEM leukemia, 80%; in the assay with MOLT-4 leukemia it was 68.8%; in the assay with SR leukemia it was 76.5%; in the assay on RPMI-8226 leukemia it was 77.9%. In addition, the growth is 88% with OVCAR-8 ovarian; 86.7% in the assay on OVCAR-4 ovarian; 99.4% in the assay on SK-OV-3 ovarian; 63.9% in the assay on IGROV1 ovarian; 66% in the assay with OVCAR-3 ovarian; 93.1% in the assay with HS 578T breast. Further, the growth in the assay on NCI/ADR-RES ovarian was 87.5%.

For `CCn1cc(C2NC(=O)c3cc(F)ccc3N2)c2cccc(Cl)c21` (centres undefined), the growth in the assay with SK-MEL-2 melanoma is 17.5%; in the assay on EKVX NSCLC, 37.6%; with SN12C renal, 29.8%; in the assay on UO-31 renal it was 42.6%; in the assay on TK-10 renal, 50.4%; with ACHN renal it was 33.5%. In addition, the growth with CAKI-1 renal was 34%; in the assay on A498 renal, -11.4% (active); in the assay with CCRF-CEM leukemia, 5.2% (active); in the assay with MOLT-4 leukemia, 10.8%; in the assay with SR leukemia, -10.1% (active); in the assay with RPMI-8226 leukemia it was 9.88% (active). In addition, the growth in the assay on OVCAR-5 ovarian was 36%; in the assay on OVCAR-4 ovarian, 39.4%; with SK-OV-3 ovarian, 27.7%; in the assay with IGROV1 ovarian it was 18.2%; in the assay on OVCAR-3 ovarian, 6.84% (active); in the assay with HS 578T breast it was 12.4%. The growth in the assay on NCI/ADR-RES ovarian is 1.68% (active).

`CN1CCN(CCCOc2ccc3nc(Nc4ccc(C(F)(F)F)c(Cl)c4)ccc3c2)CC1`: the growth with SK-MEL-2 melanoma was 8.88% (active); with EKVX NSCLC, 38.7%; with SN12C renal, 25%; in the assay on UO-31 renal, -8.8% (active); with TK-10 renal, 18.9%; in the assay with ACHN renal it was 3.12% (active). Moreover, the growth was 3.08% (active) in the assay on CAKI-1 renal; 63.3% in the assay with A498 renal; 3.91% (active) in the assay on CCRF-CEM leukemia; -35.7% (active) in the assay with MOLT-4 leukemia; -6.45% (active) in the assay with SR leukemia; -6.92% (active) with RPMI-8226 leukemia. Also, the growth is 31.3% with OVCAR-8 ovarian; 22.4% with OVCAR-5 ovarian; 41.7% in the assay with OVCAR-4 ovarian; 13.7% in the assay on IGROV1 ovarian; -11.8% (active) in the assay with OVCAR-3 ovarian; 16.3% with HS 578T breast. Moreover, the growth with NCI/ADR-RES ovarian is 20.4%.

(Values after PubChem BioAssay (NCI).)
